Results taken from PubChem BioAssay AID1347419 (Sanford-Burnham Center for Chemical Genomics, 2020).
The whole screen tested about 99,000 compounds, of which about 820 (0.83%) were called active. This excerpt belongs to a sample that is enriched for actives. Unmarked numbers belong to inactive results.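 The calls were made as follows: active = Z-score of -3 or lower, scaled per plate to the spread of control and sample wells; inactive = z-score above -3.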

Each compound was assayed against Protein-tyrosine kinase 2-beta (Homo sapiens) (UniProt Q14289) (assay: antagonists of Pyk2 self-association, primary screen, Q293 cells, FERM NanoBiT luminescence, HTS (AID 1347419;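 also: the deposit names both 25 µM and 10 µM; negative z-score means lost luminescence so less FERM oligomerization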)). Conditions: hits give low values.
Sequence of Protein-tyrosine kinase 2-beta (Homo sapiens) (Q14289 whole entry, looked up): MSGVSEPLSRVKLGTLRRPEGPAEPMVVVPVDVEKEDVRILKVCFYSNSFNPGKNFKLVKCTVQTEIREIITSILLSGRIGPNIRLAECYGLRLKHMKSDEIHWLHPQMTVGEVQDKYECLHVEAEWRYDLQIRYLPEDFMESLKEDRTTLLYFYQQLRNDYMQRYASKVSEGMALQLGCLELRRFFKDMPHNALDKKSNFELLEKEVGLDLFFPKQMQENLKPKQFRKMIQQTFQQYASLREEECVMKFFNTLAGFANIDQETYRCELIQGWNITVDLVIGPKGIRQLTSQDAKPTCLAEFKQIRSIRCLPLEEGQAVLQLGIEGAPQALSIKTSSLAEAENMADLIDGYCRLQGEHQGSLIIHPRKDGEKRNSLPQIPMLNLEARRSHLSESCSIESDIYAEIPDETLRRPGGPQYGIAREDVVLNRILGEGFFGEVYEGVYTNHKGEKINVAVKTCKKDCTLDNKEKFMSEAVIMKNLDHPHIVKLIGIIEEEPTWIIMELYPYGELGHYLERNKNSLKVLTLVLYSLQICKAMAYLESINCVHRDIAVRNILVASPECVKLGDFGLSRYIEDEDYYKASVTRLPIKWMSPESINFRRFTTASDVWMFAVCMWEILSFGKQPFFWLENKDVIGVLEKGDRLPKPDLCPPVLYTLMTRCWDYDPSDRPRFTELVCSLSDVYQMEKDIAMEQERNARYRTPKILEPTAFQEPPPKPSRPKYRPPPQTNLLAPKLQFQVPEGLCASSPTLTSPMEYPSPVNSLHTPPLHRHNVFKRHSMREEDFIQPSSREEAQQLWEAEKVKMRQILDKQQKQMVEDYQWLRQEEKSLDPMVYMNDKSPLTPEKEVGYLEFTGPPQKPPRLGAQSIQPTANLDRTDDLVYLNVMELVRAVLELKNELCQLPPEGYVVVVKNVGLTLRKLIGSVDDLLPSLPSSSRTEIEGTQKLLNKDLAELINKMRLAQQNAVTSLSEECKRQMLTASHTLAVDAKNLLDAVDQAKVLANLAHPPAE
Parameters: dose or concentration left out as unconfirmed
With CSCCC(NC(=O)COc1ccccc1)C(=O)Nc1ccc(C)cc1 (configuration not stated) the z-score was 0.49. Cc1ccc(OC(=O)c2cc3ccccc3o2)cc1 was tested, and the z-score was 0.88. In the case of CCOC(=O)c1c(-c2ccc(C)cc2C)csc1NC(=O)CSc1nnnn1C, the z-score is reported as -3.44 (active). O=C(NCCc1ccccc1)C1CCN(S(=O)(=O)c2ccc(Br)s2)CC1 showed a z-score of 0.91. Compound CS(=O)(=O)N(Cc1ccc(Cl)cc1)c1ccc(C(=O)NCCSCc2ccco2)cc1 has a z-score of 0.47. In the case of COc1ccc(-c2nnc(SCc3cccnc3)o2)cc1, the z-score is reported as -0.08. CCOC(=O)c1cc2cc(-c3c(C(=O)OCC)oc4cc(O)cc(O)c4c3=O)ccc2o1 was tested, and the z-score was -3.6 (active). For COc1ccc(OC)c(-n2cc3c(=O)n(C)c(=O)n(C)c3c2)c1, the z-score was -0.75. In the case of Cc1nn(Cc2ccccc2)c2c1C(c1ccccc1)C(C#N)=C(N)O2 (configuration not stated), the z-score is reported as -3.32 (active). Compound CC1CCN(C(=S)NC2CC3CCC2C3)CC1 (configuration not stated) has a z-score of -0.08. With N#Cc1c(NC(=O)CCCN2C(=O)c3ccccc3C2=O)oc(-c2ccccc2)c1-c1ccccc1 the z-score was -3.57 (active). Cc1ccc(S(=O)(=O)N(CC(=O)N/N=C/c2ccc(F)cc2)c2cccc3cccnc23)cc1 showed a z-score of -0.75. In the case of COC(=O)c1cc(C(=O)CSc2nc(C)cc(C)n2)ccc1O, the z-score is reported as -0.22. CC(=O)Cc1nsc(NC(=O)c2ccc(COc3ccc(C)cc3)o2)n1 showed a z-score of -0.45. For Cc1cccc(-n2c(SCC(N)=O)nc3c(c2=O)C2(CCCCC2)Cc2ccccc2-3)c1, the z-score was 1.27. With CC(C)C(=O)Nc1ccc2c3c(cccc13)CC2 the z-score was -0.27. CCN(CC)CC(=O)c1c[nH]c2ccc(OC)cc12 was tested, and the z-score was -0.09. Compound CC(=O)CCC(=O)c1ccc2ccccc2c1 has a z-score of 1.48. Cc1ccc(-c2csc(NC(=O)c3cccs3)n2)cc1 was tested, and the z-score was -3.32 (active). Cc1cccc(N2CCN(C(c3ccc(N(C)C)cc3)c3nnnn3C(C)(C)C)CC2)c1C (configuration not stated) showed a z-score of 0.72. COC(=O)c1ccccc1NC(=O)CSc1nnnn1C was tested, and the z-score was 0.19. O=C(Nc1ccccc1)c1cc2ccccc2[nH]1 was tested, and the z-score was 0.86. With CN1CCN(c2ccc(NC(=O)COc3ccc(Cl)cc3Cl)cc2)CC1 the z-score was -0.4. In the case of CC(=C/c1ccccc1)/C=N/NC(=O)c1cc(C)oc1C, the z-score is reported as -0.05. Cc1ccc(C(=O)C(=S)N2CCOCC2)cc1 gave a z-score of -0.25. For CCOC(=O)CC(=O)CSc1nc(-c2ccccc2)cc(-c2ccc(Cl)cc2)c1C#N, the z-score was -0.86. CC(=O)c1c(O)cc2n(c1=O)-c1ccc(Cl)cc1C2(C)C was tested, and the z-score was -0.76.
